Data from PubChem BioAssay (NCI).
The panel holds about 83,000 compounds, 20% with a hit somewhere; the sample as a whole holds those more often.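 Values shown are percent growth following 48 h exposure of cells in 96-well plates to a single concentration of compound; below 10 was considered active.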 Calls of active or inactive are those of the source.

Tests used:
Test in all cases: NCI-60 one-dose screen, 48 h (100 = growth as untreated, 0 = no growth, -100 = all killed)
Conditions in all cases: 10 µM unless noted
DU-145 prostate = tested on: DU-145 prostate
K-562 leukemia = tested on: K-562 leukemia
MALME-3M melanoma = tested on: MALME-3M melanoma
MDA-MB-231 breast = tested on: MDA-MB-231 breast
RXF 393 renal = tested on: RXF 393 renal
SF-268 CNS = tested on: SF-268 CNS
SF-295 CNS = tested on: SF-295 CNS
SF-539 CNS = tested on: SF-539 CNS
UACC-257 melanoma = tested on: UACC-257 melanoma
M14 melanoma = tested on: M14 melanoma

Measured: growth

CC(=O)c1sc2sc(C(C)=O)c(C)c2c1C
inactive: DU-145 prostate 111% | K-562 leukemia 95.5% | MALME-3M melanoma 126% | MDA-MB-231 breast 101% | RXF 393 renal 93% | SF-268 CNS 97.1% | SF-295 CNS 105% | SF-539 CNS 85.1% | UACC-257 melanoma 81.3% | M14 melanoma 107%

CCNc1nc(O)c(/C=C2\C=Nc3ncccc32)s1
inactive: K-562 leukemia 26.3% | MDA-MB-231 breast 10.7%
active: DU-145 prostate 9.93% | MALME-3M melanoma -6.17% | RXF 393 renal -39.3% | SF-268 CNS -5.81% | SF-295 CNS 4.95% | SF-539 CNS -64.2% | UACC-257 melanoma -15.9% | M14 melanoma 0.692%

COc1ccc2c(c1)c(-c1nc(-c3c[nH]c4ncccc34)cs1)cn2CCO
inactive: DU-145 prostate 56.5% | K-562 leukemia 43.5% | MALME-3M melanoma 75.9% | MDA-MB-231 breast 51.5% | RXF 393 renal 30.1% | SF-268 CNS 66.6% | SF-295 CNS 57.9% | SF-539 CNS 50% | UACC-257 melanoma 91% | M14 melanoma 59.3%

CCOC(=O)/C=C1\S/C(=N\Nc2cc(=O)[nH]c3ccccc23)N(c2ccccc2)C1=O
inactive: DU-145 prostate 109% | K-562 leukemia 98.2% | MALME-3M melanoma 101% | MDA-MB-231 breast 97.8% | RXF 393 renal 103% | SF-268 CNS 104% | SF-295 CNS 103% | SF-539 CNS 96.9% | UACC-257 melanoma 107% | M14 melanoma 101%

COC(=O)c1c2c(n3ccccc13)C(=O)c1ccccc1C2=O
inactive: DU-145 prostate 69.4% | K-562 leukemia 54.9% | MALME-3M melanoma 55.8% | MDA-MB-231 breast 64.4% | RXF 393 renal 72.1% | SF-268 CNS 74% | SF-295 CNS 64.5% | SF-539 CNS 89.5% | UACC-257 melanoma 70.4% | M14 melanoma 63.6%

COC(=O)C(Cc1ccccc1)NC(=O)c1ccc(NC(=O)c2[nH]c(C)c(Cl)c2Cl)c(OC(C)C)c1 (stereo not given)
active: SF-539 CNS -17.9%
inactive: DU-145 prostate 77.6% | K-562 leukemia 42.1% | MALME-3M melanoma 71.4% | MDA-MB-231 breast 66.3% | RXF 393 renal 128% | SF-268 CNS 86.4% | SF-295 CNS 87.5% | UACC-257 melanoma 101% | M14 melanoma 51.3%

Clc1ccc(-c2cc(-c3ccccc3)nc(NCCNc3ccnc4cc(Cl)ccc34)n2)cc1
inactive: DU-145 prostate 13.1% | RXF 393 renal 26% | SF-295 CNS 73.2% | SF-539 CNS 74.5% | UACC-257 melanoma 13.3%
active: K-562 leukemia 0.266% | MALME-3M melanoma -62.7% | MDA-MB-231 breast -69.2% | SF-268 CNS 3.04% | M14 melanoma -69.7%

CCN(CC)c1ccc(CNc2cc(C)nc3ccccc23)cc1
inactive: DU-145 prostate 77.8% | K-562 leukemia 31% | MALME-3M melanoma 69.8% | MDA-MB-231 breast 66.6% | RXF 393 renal 68.8% | SF-268 CNS 87.7% | SF-295 CNS 50.9% | SF-539 CNS 74.7% | UACC-257 melanoma 62.5% | M14 melanoma 64.8%

CC(=C(c1ccc(OCCN2CCCCC2)cc1)c1ccc(OCCN2CCCCC2)cc1)c1ccc(Cl)cc1
active: DU-145 prostate -92.8% | K-562 leukemia -65.7% | MALME-3M melanoma -84.3% | MDA-MB-231 breast -85.1% | RXF 393 renal -78.8% | SF-268 CNS -77.2% | SF-295 CNS -92.1% | SF-539 CNS -94.9% | UACC-257 melanoma -82.1% | M14 melanoma -81.9%

O=P(O)(O)OCC1OC(n2cnc3c(NCc4ccco4)ncnc32)C(O)C1O (stereo not given)
inactive: K-562 leukemia 63.3% | MALME-3M melanoma 87.4% | SF-268 CNS 29.3% | SF-295 CNS 34.7% | SF-539 CNS 16.1% | UACC-257 melanoma 77.6% | M14 melanoma 34.5%
active: DU-145 prostate -58.5% | MDA-MB-231 breast -21.5% | RXF 393 renal 4.85%

Cc1ccc(NC(=O)Cn2c(Br)nc3c2c(=O)n(C)c(=O)n3C)cc1
inactive: DU-145 prostate 44.1% | K-562 leukemia 51.6% | SF-268 CNS 56.1% | UACC-257 melanoma 62.2% | M14 melanoma 43.1%
active: MALME-3M melanoma -36% | MDA-MB-231 breast -19.2% | RXF 393 renal -3.2% | SF-295 CNS 0.92% | SF-539 CNS 1.55%

CCN1C(=O)N(CC)C2C1N=C(SCc1ccc(Cl)cc1)N2/N=C/C=C/c1ccccc1OC (stereo not given)
inactive: DU-145 prostate 90.7% | K-562 leukemia 20.9% | MALME-3M melanoma 60.9% | MDA-MB-231 breast 75.2% | RXF 393 renal 49.8% | SF-268 CNS 64.5% | SF-295 CNS 57.5% | SF-539 CNS 68% | UACC-257 melanoma 42% | M14 melanoma 45.5%

COc1ccc(-c2nc(-c3cn(C)c4ncccc34)cs2)cc1
active: MALME-3M melanoma -54.9% [100 µM] | RXF 393 renal -12.6% [100 µM] | SF-295 CNS -25.5% [100 µM] | SF-539 CNS -67.2% [100 µM] | M14 melanoma -69.6% [100 µM]
inactive: DU-145 prostate 15.2% [100 µM] | K-562 leukemia 11% [100 µM] | MDA-MB-231 breast 15.9% [100 µM] | SF-268 CNS 23.4% [100 µM] | UACC-257 melanoma 17.5% [100 µM]

COc1cc2c(c(OC)c1OC)C(=O)CC(c1cccc(NC(=O)c3ccc(C#N)cc3)c1)O2 (stereo not given)
inactive: DU-145 prostate 83.6% | K-562 leukemia 48.6% | MALME-3M melanoma 83.7% | MDA-MB-231 breast 79.9% | RXF 393 renal 97.3% | SF-268 CNS 86.5% | SF-295 CNS 77.9% | SF-539 CNS 92.7% | UACC-257 melanoma 72.3% | M14 melanoma 64.4%

Cc1nnc(-c2ccc3c(c2)nc(/C=C/c2ccccc2)n3C2CCCCC2)o1
inactive: DU-145 prostate 91.5% | K-562 leukemia 45.9% | MALME-3M melanoma 95% | MDA-MB-231 breast 87.3% | RXF 393 renal 84.6% | SF-268 CNS 86.5% | SF-295 CNS 76.1% | SF-539 CNS 110% | UACC-257 melanoma 77.4% | M14 melanoma 73.7%

CCN1C(=O)N(CC)C2C1NN=c1s/c(=C\c3ccc[nH]3)c(=O)n12 (stereo not given)
inactive: K-562 leukemia 10.2% | MALME-3M melanoma 34.5% | MDA-MB-231 breast 30.6% | SF-268 CNS 44.6% | SF-295 CNS 12.4% | UACC-257 melanoma 46.7%
active: DU-145 prostate -11.9% | RXF 393 renal -26.6% | SF-539 CNS -21.5% | M14 melanoma -5.38%

O=C(Cc1ccccc1)Nc1cccc(N=Cc2ccccc2O)c1
inactive: DU-145 prostate 93.1% | K-562 leukemia 98.7% | MALME-3M melanoma 106% | MDA-MB-231 breast 114% | RXF 393 renal 111% | SF-268 CNS 84% | SF-295 CNS 100% | SF-539 CNS 101% | UACC-257 melanoma 105% | M14 melanoma 107%

CCN1CCN(CCNc2nccc(-c3c(-c4ccc(F)c(OC)c4)nc4sccn34)n2)S1(=O)=O
inactive: DU-145 prostate 84.1% | K-562 leukemia 54.4% | MDA-MB-231 breast 50.8% | RXF 393 renal 45% | SF-268 CNS 79% | SF-295 CNS 90.5% | SF-539 CNS 99.1% | UACC-257 melanoma 30.7% | M14 melanoma 20.7%
active: MALME-3M melanoma -7.64%

COCCn1cc(-c2csc(-c3c[nH]c4ccc(Br)cc34)n2)c2cccnc21
active: K-562 leukemia 0.0972% | MDA-MB-231 breast 4.45%
inactive: DU-145 prostate 46.7% | MALME-3M melanoma 53.1% | RXF 393 renal 58.9% | SF-268 CNS 44.3% | SF-295 CNS 17.7% | SF-539 CNS 45.5% | UACC-257 melanoma 28.9% | M14 melanoma 14.3%

N#Cc1c(-c2ccccc2)nc(SCC(O)CN2CCOCC2)nc1N1CCOCC1 (stereo not given)
inactive: DU-145 prostate 61.7% | K-562 leukemia 90% | MALME-3M melanoma 23.1% | MDA-MB-231 breast 77.3% | RXF 393 renal 72.5% | SF-268 CNS 62.3% | SF-295 CNS 43.6% | SF-539 CNS 56.6% | UACC-257 melanoma 17.1% | M14 melanoma 59.9%

N#Cc1c(-c2ccccc2)nc(SCc2nnc(-c3ccc(Cl)cc3)o2)[nH]c1=O
inactive: DU-145 prostate 108% | K-562 leukemia 84.1% | MALME-3M melanoma 88.9% | MDA-MB-231 breast 103% | RXF 393 renal 106% | SF-268 CNS 100% | SF-295 CNS 89.5% | SF-539 CNS 104% | UACC-257 melanoma 94.7% | M14 melanoma 92.1%

O=C(O)[C@@H](Cc1ccc2ccccc2c1)NC(=O)n1c2ccccc2c2ccccc21
active: SF-539 CNS 1.16% | M14 melanoma 4.26%
inactive: DU-145 prostate 19.4% | K-562 leukemia 11.6% | MALME-3M melanoma 22% | MDA-MB-231 breast 15.6% | RXF 393 renal 14.6% | SF-268 CNS 42.5% | SF-295 CNS 11.6% | UACC-257 melanoma 57.7%

CC1(C)[C@@H](O[C@@H]2OC[C@@H](O[C@@H]3O[C@H](CO)[C@@H](O)[C@H](O)[C@H]3O[C@@H]3OC[C@@H](O)[C@H](O)[C@H]3O)[C@H](O)[C@H]2O[C@@H]2O[C@H](CO)[C@@H](O)[C@H](O)[C@H]2O)CC[C@]2(C)[C@H]3CC[C@]45OC[C@@]6(CC[C@](C)(C=O)C[C@H]64)[C@H](O)C[C@@]5(C)[C@]3(C)CC[C@@H]12
active: DU-145 prostate -82.1% | K-562 leukemia -18% | MALME-3M melanoma -79.8% | MDA-MB-231 breast -59.5% | RXF 393 renal -77.2% | SF-268 CNS -55.1% | SF-295 CNS -89% | SF-539 CNS -22.6% | UACC-257 melanoma -87.1% | M14 melanoma -85%

CCNC(=O)Oc1ccc(/C(=C(/C)Cc2ccc(OC)cc2)c2ccc(OCCN3CCCCC3)cc2)cc1
inactive: DU-145 prostate 83.5% | MALME-3M melanoma 68.1% | MDA-MB-231 breast 78.4% | RXF 393 renal 61.6% | SF-268 CNS 70% | SF-295 CNS 82.6% | SF-539 CNS 82.9% | UACC-257 melanoma 95.3%
active: K-562 leukemia 0.352% | M14 melanoma -14.2%

COc1ccc(C(=O)/C=C/c2ccc(N3CCCCC3)cc2)cc1OC
inactive: DU-145 prostate 95.4% | K-562 leukemia 76% | MALME-3M melanoma 104% | MDA-MB-231 breast 91.8% | RXF 393 renal 107% | SF-268 CNS 95.3% | SF-295 CNS 95.2% | SF-539 CNS 98.2% | UACC-257 melanoma 82.8% | M14 melanoma 89.4%

COC(=O)c1cc(Br)ccc1O
inactive: DU-145 prostate 110% | K-562 leukemia 111% | MALME-3M melanoma 102% | MDA-MB-231 breast 118% | RXF 393 renal 101% | SF-268 CNS 105% | SF-295 CNS 102% | SF-539 CNS 107% | UACC-257 melanoma 109% | M14 melanoma 105%
